SMILES strings stand for the structures. A number with no mark means an inactive call. The rule behind the calls is not given here. Where a SMILES comes first, the peptide text is derived from it. [ ]: non-standard residue; d: D form. ξ: configuration not given here. ξV = CC(C)C(N)C(=O)O

Chain of Botulinum neurotoxin type A (Clostridium botulinum) (P0DPI0 whole entry, looked up): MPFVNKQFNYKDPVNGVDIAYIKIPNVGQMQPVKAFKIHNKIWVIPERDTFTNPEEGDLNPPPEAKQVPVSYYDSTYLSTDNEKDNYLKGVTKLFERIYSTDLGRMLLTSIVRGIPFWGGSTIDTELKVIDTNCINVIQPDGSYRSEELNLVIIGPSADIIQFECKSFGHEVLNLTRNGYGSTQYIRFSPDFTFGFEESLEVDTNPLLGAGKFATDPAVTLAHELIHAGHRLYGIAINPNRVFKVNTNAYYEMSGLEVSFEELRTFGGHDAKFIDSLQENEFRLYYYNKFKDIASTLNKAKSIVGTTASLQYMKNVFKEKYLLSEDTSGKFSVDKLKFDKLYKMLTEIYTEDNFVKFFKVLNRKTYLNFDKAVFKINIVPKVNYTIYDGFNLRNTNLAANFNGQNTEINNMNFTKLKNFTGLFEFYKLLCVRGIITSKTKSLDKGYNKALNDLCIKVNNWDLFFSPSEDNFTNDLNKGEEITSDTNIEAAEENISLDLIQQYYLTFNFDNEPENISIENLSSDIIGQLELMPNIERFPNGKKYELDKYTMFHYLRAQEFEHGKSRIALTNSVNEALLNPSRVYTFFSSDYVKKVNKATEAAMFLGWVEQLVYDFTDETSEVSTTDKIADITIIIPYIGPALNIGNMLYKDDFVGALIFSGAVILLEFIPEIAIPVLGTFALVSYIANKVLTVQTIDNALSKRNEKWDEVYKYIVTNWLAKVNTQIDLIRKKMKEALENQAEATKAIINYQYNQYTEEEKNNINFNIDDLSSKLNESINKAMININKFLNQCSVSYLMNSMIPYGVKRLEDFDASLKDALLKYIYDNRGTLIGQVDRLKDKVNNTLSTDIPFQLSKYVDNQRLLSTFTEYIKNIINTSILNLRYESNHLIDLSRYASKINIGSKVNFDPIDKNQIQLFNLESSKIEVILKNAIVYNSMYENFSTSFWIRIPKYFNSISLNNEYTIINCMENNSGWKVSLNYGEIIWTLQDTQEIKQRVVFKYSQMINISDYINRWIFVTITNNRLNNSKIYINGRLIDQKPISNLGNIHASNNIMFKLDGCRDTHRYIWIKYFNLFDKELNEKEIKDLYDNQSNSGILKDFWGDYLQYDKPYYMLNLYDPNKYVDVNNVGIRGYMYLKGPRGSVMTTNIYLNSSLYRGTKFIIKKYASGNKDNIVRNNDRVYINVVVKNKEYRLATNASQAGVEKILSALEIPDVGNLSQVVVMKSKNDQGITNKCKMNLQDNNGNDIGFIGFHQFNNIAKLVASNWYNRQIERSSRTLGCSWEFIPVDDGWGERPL

One experiment has as its target Botulinum neurotoxin type A (Clostridium botulinum) (UniProt P0DPI0). As to the kind of experiment: BoNT/A light chain protease inhibitors, biochemical, multiplex microsphere flow cytometry, validation set (AID 588460). The following applies: at 10 µM, hits give high values.
With `CC1(C)c2ccccc2N2CC(=O)N(CC(N)=O)C21C` (stereo not drawn), the inhibition is -1.4%.

Take `NC(N)=N/N=C/c1ccc(OS(=O)(=O)c2ccccc2)cc1`: the inhibition is -1.5%.

As for `COc1ccc(CNC(=O)c2c(O)c3cccc4c3n(c2=O)CCC4)cc1`, the inhibition is -0.1%.

Regarding `CC(=O)Oc1cc2oc(=O)cc(C)c2cc1OC(C)=O`, the inhibition was -0.8%.

`COc1ccccc1/C=C/C(=O)c1c2c(c(C)[nH]c1=O)CCCC2`: the inhibition was 0.5%.

Regarding `CC(=O)NC(C(=O)NCC(N)=O)C(C)C` (stereo not drawn) (Ac-[ξV]-Gly-NH2), the inhibition is 0.1%.

`Cc1nc2sccn2c(=O)c1CCN1CCC(=C(c2ccc(F)cc2)c2ccc(F)cc2)CC1`: the inhibition is -0.2%.

Turning to `O=C(c1ccc(O)cc1)c1ccc(O)cc1O`, the inhibition is 1.3%.

Turning to `Cn1c(=O)oc2cc(S(=O)(=O)N3CCc4ccccc4C3)ccc21`, the inhibition was -3%.

Take `CN=C1c2cc3cc(OC)ccc3n2CCN1C`: the inhibition was -0.6%.

Take `Nc1nc2c(ncn2COC(CO)CO)c(=O)[nH]1`: the inhibition is -1.1%.

For `COc1ccc2c(c1)C(=O)CC(c1ccccc1F)O2` (stereo not drawn), the inhibition was -0.4%.

As for `CCOC(=O)c1ccc2[nH]c(C)c(CCC(C)=O)c(=O)c2c1`, the inhibition was 0.3%.

In the case of `Cc1ccccc1NC(=O)C1(C)Cc2ccccc2C(=O)O1` (stereo not drawn), the inhibition was 0.5%.

`CC(=O)c1c(N)nc2n(c1=O)CCCCC2`: the inhibition was -1%.

Consider `CNCCCN1c2ccccc2CCc2ccccc21`, for which the inhibition is -0.6%.

Regarding `C=CCN1C(=O)c2oc3ccccc3c(=O)c2C1c1ccc(O)c(OC)c1` (stereo not drawn), the inhibition is -0.6%.

For the compound `O=C(c1ccccc1F)c1cc2c(cc1[N+](=O)[O-])OCCO2`, the inhibition is -0.4%.

Turning to `O=C(NC(Nc1ccccn1)C(Cl)(Cl)Cl)c1ccccc1` (stereo not drawn), the inhibition is -1.5%.

Turning to `O=C(O)c1ccccc1C(=O)OCCCCOC(=O)c1ccccc1C(=O)O`, the inhibition is -0.6%.

As for `CCOc1ccc2oc(-c3ccccc3)c(C(=O)O)c2c1`, the inhibition is -0.2%.

`O[C@H]1COC2C1OC[C@@H]2O` (stereo partly drawn): the inhibition was -0.4%.

Regarding `CN1CCN(C2=Nc3cc(Cl)ccc3Nc3ccccc32)CC1`, the inhibition is -0.4%.

With `Cn1c2c(c(=O)[nH]c1=O)C(c1ccc(O)cc1)C1=C(N2)c2ccccc2C1=O` (stereo not drawn), the inhibition is -0.5%.

With `CC(=O)OCC(=O)[C@@]1(O)CC[C@H]2[C@@H]3CCC4=CC(=O)C=C[C@]4(C)[C@H]3[C@@H](O)C[C@@]21C`, the inhibition was -1.8%.

For `Cn1c(SCC(=O)c2ccccc2)nnc1-c1ccncc1`, the inhibition was 0.4%.

As for `COc1cc(/C=C/C(=O)N2CCCC2)cc(OC)c1OC`, the inhibition is 0.4%.

Take `COc1ccc(-n2cc(CNCc3cccnc3)c(-c3cccc(F)c3)n2)cc1`: the inhibition was -0.7%.

Consider `COc1ccc(C2c3c(n[nH]c3C)CC(C)(O)C2C(C)=O)cc1OC` (stereo not drawn), for which the inhibition was 0.1%.

Consider `COc1ccc(C(=O)Nc2ncc3c(n2)CC(C)CC3=O)cc1` (stereo not drawn), for which the inhibition is -0.9%.

For the compound `O=C(NCCN1CCOCC1)c1ccc(Cl)cc1`, the inhibition was 1.2%.

For `Nc1ccn([C@@H]2O[C@H](CO)[C@@H](O)[C@@H]2O)c(=O)n1`, the inhibition is -0.7%.

For the compound `COc1cc2c(cc1OC)C(C)=NC1(CCCCC1)C2`, the inhibition was 4.8%.

Regarding `CC(=O)Oc1ccc(C(=O)O)cc1OC(C)=O`, the inhibition is 0.4%.

As for `CC1(C(=O)O)CCC(C(=O)NC2CCCCCC2)C1(C)C` (stereo not drawn), the inhibition was -1.2%.

Take `Cc1ccccc1C(=O)NCC(=O)O`: the inhibition is 2.7%.

With `C#CCN(C)Cc1ccccc1`, the inhibition is -0.5%.

On to `O=C1C2CC=C(Cl)CC2C(=O)N1CCc1c[nH]c2ccccc12` (stereo not drawn), for which the inhibition was 0.1%.

In the case of `COc1cc2cc(C(=O)O)[nH]c2c(OC)c1OC`, the inhibition is -0.4%.

For another experiment, the target named is Lethal factor (Bacillus anthracis) (UniProt P15917). As to the kind of experiment: Bacillus anthracis lethal factor inhibition, microsphere flow cytometry protease assay, validation at 10 µM (AID 588461). The following applies: multiplex microsphere protease cleavage assay, hits give high values.
Chain of Lethal factor (Bacillus anthracis) (P15917 whole entry, looked up): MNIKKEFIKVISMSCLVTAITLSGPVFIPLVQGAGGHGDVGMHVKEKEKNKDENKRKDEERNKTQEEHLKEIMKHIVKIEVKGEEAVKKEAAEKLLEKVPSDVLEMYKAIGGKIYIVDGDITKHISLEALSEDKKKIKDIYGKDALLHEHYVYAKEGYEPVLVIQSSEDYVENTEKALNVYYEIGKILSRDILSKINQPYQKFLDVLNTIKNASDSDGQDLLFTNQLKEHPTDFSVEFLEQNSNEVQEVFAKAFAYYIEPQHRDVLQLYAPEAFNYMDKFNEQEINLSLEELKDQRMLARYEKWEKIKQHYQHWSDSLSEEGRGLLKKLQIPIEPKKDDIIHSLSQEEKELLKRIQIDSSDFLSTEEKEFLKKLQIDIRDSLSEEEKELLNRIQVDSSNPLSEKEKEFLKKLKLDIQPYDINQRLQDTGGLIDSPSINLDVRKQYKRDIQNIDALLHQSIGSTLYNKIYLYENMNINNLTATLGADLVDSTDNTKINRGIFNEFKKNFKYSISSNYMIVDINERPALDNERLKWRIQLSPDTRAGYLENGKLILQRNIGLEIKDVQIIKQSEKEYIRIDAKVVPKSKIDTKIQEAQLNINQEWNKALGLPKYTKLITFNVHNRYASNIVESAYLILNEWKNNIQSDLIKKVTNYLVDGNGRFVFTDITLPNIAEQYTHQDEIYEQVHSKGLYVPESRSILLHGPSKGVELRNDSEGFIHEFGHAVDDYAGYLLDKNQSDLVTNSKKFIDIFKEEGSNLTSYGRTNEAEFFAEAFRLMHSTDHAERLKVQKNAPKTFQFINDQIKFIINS
Consider `CC1(C)c2ccccc2N2CC(=O)N(CC(N)=O)C21C` (stereo not drawn), for which the inhibition was -5%.

Regarding `NC(N)=N/N=C/c1ccc(OS(=O)(=O)c2ccccc2)cc1`, the inhibition is -1.4%.

As for `COc1ccc(CNC(=O)c2c(O)c3cccc4c3n(c2=O)CCC4)cc1`, the inhibition was -5.7%.

Consider `CC(=O)Oc1cc2oc(=O)cc(C)c2cc1OC(C)=O`, for which the inhibition was 1.8%.

Turning to `COc1ccccc1/C=C/C(=O)c1c2c(c(C)[nH]c1=O)CCCC2`, the inhibition is -5.8%.

For the compound `CC(=O)NC(C(=O)NCC(N)=O)C(C)C` (stereo not drawn) (Ac-[ξV]-Gly-NH2), the inhibition was 0.5%.

With `Cc1nc2sccn2c(=O)c1CCN1CCC(=C(c2ccc(F)cc2)c2ccc(F)cc2)CC1`, the inhibition was -7.2%.

As to `O=C(c1ccc(O)cc1)c1ccc(O)cc1O`, the inhibition was -0.6%.

Regarding `Cn1c(=O)oc2cc(S(=O)(=O)N3CCc4ccccc4C3)ccc21`, the inhibition is -3.5%.

Regarding `CN=C1c2cc3cc(OC)ccc3n2CCN1C`, the inhibition is -0.1%.

On to `Nc1nc2c(ncn2COC(CO)CO)c(=O)[nH]1`, for which the inhibition was -4.8%.

Turning to `COc1ccc2c(c1)C(=O)CC(c1ccccc1F)O2` (stereo not drawn), the inhibition was -0.9%.

Regarding `CCOC(=O)c1ccc2[nH]c(C)c(CCC(C)=O)c(=O)c2c1`, the inhibition is 6%.

As for `Cc1ccccc1NC(=O)C1(C)Cc2ccccc2C(=O)O1` (stereo not drawn), the inhibition is -0.2%.

`CC(=O)c1c(N)nc2n(c1=O)CCCCC2`: the inhibition is -2.9%.

With `CNCCCN1c2ccccc2CCc2ccccc21`, the inhibition was 3.8%.

On to `C=CCN1C(=O)c2oc3ccccc3c(=O)c2C1c1ccc(O)c(OC)c1` (stereo not drawn), for which the inhibition was 1.1%.

Regarding `O=C(c1ccccc1F)c1cc2c(cc1[N+](=O)[O-])OCCO2`, the inhibition is 3.6%.

For `O=C(NC(Nc1ccccn1)C(Cl)(Cl)Cl)c1ccccc1` (stereo not drawn), the inhibition was 0.6%.

With `O=C(O)c1ccccc1C(=O)OCCCCOC(=O)c1ccccc1C(=O)O`, the inhibition is 3.5%.

In the case of `CCOc1ccc2oc(-c3ccccc3)c(C(=O)O)c2c1`, the inhibition is -3.1%.

In the case of `O[C@H]1COC2C1OC[C@@H]2O` (stereo partly drawn), the inhibition is 0%.

In the case of `CN1CCN(C2=Nc3cc(Cl)ccc3Nc3ccccc32)CC1`, the inhibition is -6.6%.

For the compound `Cn1c2c(c(=O)[nH]c1=O)C(c1ccc(O)cc1)C1=C(N2)c2ccccc2C1=O` (stereo not drawn), the inhibition was 3.1%.

Take `CC(=O)OCC(=O)[C@@]1(O)CC[C@H]2[C@@H]3CCC4=CC(=O)C=C[C@]4(C)[C@H]3[C@@H](O)C[C@@]21C`: the inhibition is -2.4%.

Turning to `Cn1c(SCC(=O)c2ccccc2)nnc1-c1ccncc1`, the inhibition is 3.4%.

In the case of `COc1cc(/C=C/C(=O)N2CCCC2)cc(OC)c1OC`, the inhibition is 4.4%.

Consider `COc1ccc(-n2cc(CNCc3cccnc3)c(-c3cccc(F)c3)n2)cc1`, for which the inhibition was -8.2%.

For the compound `COc1ccc(C2c3c(n[nH]c3C)CC(C)(O)C2C(C)=O)cc1OC` (stereo not drawn), the inhibition was -2.7%.

`COc1ccc(C(=O)Nc2ncc3c(n2)CC(C)CC3=O)cc1` (stereo not drawn): the inhibition is -4.5%.

Consider `O=C(NCCN1CCOCC1)c1ccc(Cl)cc1`, for which the inhibition was -2%.

Consider `Nc1ccn([C@@H]2O[C@H](CO)[C@@H](O)[C@@H]2O)c(=O)n1`, for which the inhibition is -1.8%.

Take `COc1cc2c(cc1OC)C(C)=NC1(CCCCC1)C2`: the inhibition was -0.4%.

`CC(=O)Oc1ccc(C(=O)O)cc1OC(C)=O`: the inhibition was 2.4%.

As to `CC1(C(=O)O)CCC(C(=O)NC2CCCCCC2)C1(C)C` (stereo not drawn), the inhibition was -7.7%.

`Cc1ccccc1C(=O)NCC(=O)O`: the inhibition is 2.8%.

For the compound `C#CCN(C)Cc1ccccc1`, the inhibition is -2.8%.

As for `O=C1C2CC=C(Cl)CC2C(=O)N1CCc1c[nH]c2ccccc12` (stereo not drawn), the inhibition was 0.1%.

On to `COc1cc2cc(C(=O)O)[nH]c2c(OC)c1OC`, for which the inhibition was -3.8%.

The values above are taken from PubChem BioAssay.
